Test results as given in ChEMBL document CHEMBL3988442, “University of Dundee, Small-Polar-MMV Screening Library” (2021).
Out of some 48,000 compounds screened, about 13,000 (27%) showed an effect of 50% or more. The list shows a part of the results.

Each compound was assayed on Wolbachia pipientis (assay: Anti-Wolbachia Cell-Based Screen). Settings: 5 µM.
Format: functional
Design: scale not given: in the data most compounds retested in dose-response had high values

SMILES	Percent Effect [%]
c1ccc(C2CN(C3CC3)CC3(CCN(Cc4ncc[nH]4)CC3)C2)cc1 (centres undefined)	-18.37
CNC(=O)[C@@H]1C[C@@H](N)CN1c1nc(N2CCCC2)nc(C)c1C	2.441
Cc1cnc2n(c1=O)C(CC(=O)NCc1ccc(Cl)cc1)CS2 (centres undefined)	120.8
CS(=O)(=O)c1ccc(NC(=O)NCc2ccc3c(c2)CCC3)cn1	2.355
Cn1nc(CN2CCCC2)c2c1CN(C(=O)c1cnccn1)CC2	-11.87
O=C(Cc1ccccc1)NCCNCc1cccc(O)c1	87.97
O=C(NCCNc1ccccn1)NC1CCOC2(CCCCC2)C1 (centres undefined)	-19.85
COCC(O)CN(C)c1ccnc2ccc(Cl)cc12 (centres undefined)	99.68
Cc1cccc2[nH]c(C3CCN(C(=O)c4ccnn4C)CC3)nc12	1.136
Cc1ccccc1N1CCN(C2CCCN(C(=O)CCC(C)C)C2)CC1 (centres undefined)	-1.858
c1cncc(COCC2CN(Cc3ccsc3)Cc3ccnn3C2)c1 (centres undefined)	-8.281
COc1ccc(S(N)(=O)=O)cc1C(=O)N(C)Cc1cc(C)on1	5.855
Cc1ncsc1CN1C[C@@H]2COC[C@]2(C(=O)NCc2ccccn2)C1.O=C(O)C(F)(F)F.O=C(O)C(F)(F)F	-14.61
N#Cc1cccc(N2CCCC3(C2)CN(c2nncs2)CCO3)c1 (centres undefined)	-22.42
Nc1cc2c(nn1)CCN(C(=O)CCc1ccc3c(c1)OCO3)C2	-16.52
CN(C)c1ccc(-c2cccc(-c3ccn(CCCO)n3)c2)nn1	106.7
Cn1cc(CN2CCCN(CCCc3ccccc3)CC2)cn1	4.066

SMILES	Percent Effect [%]
CC1CCCCN1c1nc2c(c(=O)[nH]1)CCN(Cc1ccccc1O)C2 (centres undefined)	110.1
CCn1cnnc1CNC(=O)C1COc2ccc(Cl)cc2C1 (centres undefined)	-2.501
COCC(=O)N1CCC2(COCc3cnc(NCc4ccco4)nc32)C1 (centres undefined)	94.68
c1ccc(-c2cnc(CNC3CCc4ncnn4C3)o2)cc1 (centres undefined)	7.622
CN(Cc1ccsc1)C(=O)CS(=O)(=O)Cc1ccc(Cl)c(Cl)c1	-4.981
CN(CCCc1cnn(C)c1)C(=O)C1CCCN(C2CCCC2)C1 (centres undefined)	-4.141
CCN(CCc1nc2cc(C)ccc2[nH]1)C(=O)COC	16.32
CC(O)CNc1c(NCc2ccco2)c(=O)c1=O (centres undefined)	135.5
Cn1cncc1-c1nnc([C@H]2CCN(Cc3ccc(CO)o3)C2)o1	-1.062
CCc1n[nH]c(C2CN(Cc3csc(COC)n3)CCO2)n1 (centres undefined)	0.7556
CC(=O)N1CCN([C@@H]2CN(C(=O)c3ccccc3C)C[C@H]2O)CC1	166
CN(Cc1cn2c(n1)CN(Cc1ccsc1)CC2)Cc1ccco1.O=C(O)C(F)(F)F.O=C(O)C(F)(F)F	-7.727
N#CCCNC(=O)CSc1ccc(F)cc1F	-9.893
O=C(COc1ccc(Cl)cc1)N1CCN(c2cnccn2)CC1	138.2
CC(C)C1CN(C(=O)c2ccc(C(N)=O)cc2)CCS1 (centres undefined)	0.1325
CC(NC(=O)CCc1cccs1)c1nnc2n1CCCCC2 (centres undefined)	108.8
Cc1ccc2c(c1)SCC(=O)N2CC(=O)N1CCC[C@H]1c1nc(C)no1	9.485
